Experimental data published in PubChem BioAssay (NCI).
About 83,000 compounds went through this panel and 20% of them were active in at least one assay; those are over-represented in the sample as a whole.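 The endpoint reported here, percent growth, reads 100 for growth as untreated, 0 for no net growth and -100 for all cells dead.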 Activity calls are given as the source filed them. The calls were made as follows: active = growth percent below 10; inactive = the rest.

Experiments:
Experiment in all cases: NCI-60 one-dose screen, 48 h (100 = growth as untreated, 0 = no growth, -100 = all killed)
Settings in all cases: 10 µM unless noted
HCT-15 colon = test system: HCT-15 colon
HT29 colon = test system: HT29 colon
SNB-75 CNS = test system: SNB-75 CNS
SNB-19 CNS = test system: SNB-19 CNS
U251 CNS = test system: U251 CNS
PC-3 prostate = test system: PC-3 prostate
SK-MEL-5 melanoma = test system: SK-MEL-5 melanoma
UACC-62 melanoma = test system: UACC-62 melanoma
LOX IMVI melanoma = test system: LOX IMVI melanoma
SK-MEL-28 melanoma = test system: SK-MEL-28 melanoma
SK-MEL-2 melanoma = test system: SK-MEL-2 melanoma
EKVX NSCLC = test system: EKVX NSCLC
SN12C renal = test system: SN12C renal
UO-31 renal = test system: UO-31 renal
TK-10 renal = test system: TK-10 renal
ACHN renal = test system: ACHN renal
CAKI-1 renal = test system: CAKI-1 renal
A498 renal = test system: A498 renal
CCRF-CEM leukemia = test system: CCRF-CEM leukemia
MOLT-4 leukemia = test system: MOLT-4 leukemia

Measured: growth

CC(=O)c1ccc2c(N)c(C(=O)Nc3ccc(C(F)(F)F)cc3)sc2n1
inactive: HCT-15 colon 40.7% | HT29 colon 82.2% | SNB-75 CNS 84.7% | SNB-19 CNS 67.9% | U251 CNS 72.6% | PC-3 prostate 70.2% | UACC-62 melanoma 59.7% | LOX IMVI melanoma 37.8% | SK-MEL-28 melanoma 87.2% | SK-MEL-2 melanoma 67.7% | EKVX NSCLC 40.7% | SN12C renal 73% | UO-31 renal 73.8% | TK-10 renal 67% | ACHN renal 66.2% | CAKI-1 renal 56.9% | A498 renal 126% | CCRF-CEM leukemia 60.9% | MOLT-4 leukemia 32.7%
active: SK-MEL-5 melanoma -5%

S=C(Nc1ccccc1)Nc1ccc(OCc2nc3ccc(Cl)cc3[nH]2)cc1
inactive: HCT-15 colon 67.9% | HT29 colon 105% | SNB-75 CNS 89.4% | SNB-19 CNS 89.1% | U251 CNS 82.6% | PC-3 prostate 77.8% | SK-MEL-5 melanoma 82.8% | UACC-62 melanoma 77.3% | LOX IMVI melanoma 36.3% | SK-MEL-28 melanoma 87.9% | SK-MEL-2 melanoma 91.4% | EKVX NSCLC 67.2% | SN12C renal 78.8% | UO-31 renal 70.3% | TK-10 renal 114% | ACHN renal 81.8% | CAKI-1 renal 84.1% | A498 renal 110% | CCRF-CEM leukemia 54.2% | MOLT-4 leukemia 52.3%

N#Cc1cc(-c2ccc3ncnc(N4CCc5cc(F)c(Cl)cc54)c3c2)cnc1N
inactive: HCT-15 colon 23.3% | HT29 colon 34.2% | SNB-75 CNS 24.9% | SNB-19 CNS 57.9% | U251 CNS 57% | PC-3 prostate 33.8% | SK-MEL-5 melanoma 55.9% | UACC-62 melanoma 56.7% | LOX IMVI melanoma 28.4% | SK-MEL-28 melanoma 61.2% | SK-MEL-2 melanoma 52% | EKVX NSCLC 24.6% | SN12C renal 26.8% | UO-31 renal 19.4% | TK-10 renal 29.9% | ACHN renal 26.6% | CAKI-1 renal 19.8% | CCRF-CEM leukemia 45.1%
active: A498 renal -0.0443% | MOLT-4 leukemia 7.69%

CCOC(=O)c1ccc(NC(=S)NC(=O)c2cccc(NC(=O)c3ccc(C)cc3)c2)cc1
active: U251 CNS 2.07%
inactive: HCT-15 colon 75.3% | HT29 colon 82.5% | SNB-75 CNS 73% | SNB-19 CNS 49.4% | PC-3 prostate 77.5% | SK-MEL-5 melanoma 85.8% | UACC-62 melanoma 74.9% | LOX IMVI melanoma 51.9% | SK-MEL-28 melanoma 85.2% | SK-MEL-2 melanoma 88.9% | EKVX NSCLC 74.7% | SN12C renal 31% | UO-31 renal 63.9% | TK-10 renal 89.2% | ACHN renal 75.5% | CAKI-1 renal 76.8% | A498 renal 105% | CCRF-CEM leukemia 78.3% | MOLT-4 leukemia 70.4%

O=[N+]([O-])c1cccc(-c2nnc3c(/C=C/c4ccc(F)cc4)nc4ccccc4n23)c1
inactive: HCT-15 colon 85.8% | HT29 colon 98.5% | SNB-75 CNS 54.1% | SNB-19 CNS 92.5% | U251 CNS 95.9% | PC-3 prostate 103% | SK-MEL-5 melanoma 90.9% | UACC-62 melanoma 85.1% | LOX IMVI melanoma 98.5% | SK-MEL-28 melanoma 107% | SK-MEL-2 melanoma 97.7% | EKVX NSCLC 96.2% | SN12C renal 88% | UO-31 renal 78.3% | TK-10 renal 121% | ACHN renal 93.8% | CAKI-1 renal 88.8% | CCRF-CEM leukemia 102% | MOLT-4 leukemia 90.7%

N#C/C(=C/c1ccc([N+](=O)[O-])cc1)c1nnc(NC(=O)c2ccc(-n3c(=O)[nH]c4ccccc4c3=O)cc2)s1
inactive: HCT-15 colon 93.3% | HT29 colon 110% | SNB-75 CNS 110% | SNB-19 CNS 87.1% | U251 CNS 89.5% | PC-3 prostate 90.9% | SK-MEL-5 melanoma 99% | UACC-62 melanoma 99.2% | LOX IMVI melanoma 90.5% | SK-MEL-28 melanoma 100% | SK-MEL-2 melanoma 103% | EKVX NSCLC 93.9% | SN12C renal 94% | UO-31 renal 75.6% | TK-10 renal 108% | ACHN renal 96.3% | CAKI-1 renal 92% | CCRF-CEM leukemia 97.8% | MOLT-4 leukemia 98.5%

O=Cc1cncc(-c2ccc3ncnc(N4CCc5cc(F)c(Cl)cc54)c3c2)c1
inactive: HCT-15 colon 18.7% | HT29 colon 56.6% | SNB-19 CNS 49.5% | U251 CNS 48.5% | PC-3 prostate 23.6% | SK-MEL-5 melanoma 19.5% | UACC-62 melanoma 13.4% | LOX IMVI melanoma 20.8% | SK-MEL-28 melanoma 44.2% | SK-MEL-2 melanoma 24.5% | SN12C renal 23.2% | UO-31 renal 10.7% | ACHN renal 11.5% | CAKI-1 renal 12.5% | CCRF-CEM leukemia 16.6%
active: SNB-75 CNS -12.6% | EKVX NSCLC 0.858% | TK-10 renal 4.74% | MOLT-4 leukemia -30.6%

COc1c(B(O)O)cccc1-c1nc2ccc3cn[nH]c3c2c2c1CCCC2
inactive: HCT-15 colon 54.9% | HT29 colon 85.8% | SNB-19 CNS 54.9% | U251 CNS 48.1% | PC-3 prostate 60% | SK-MEL-5 melanoma 53.4% | UACC-62 melanoma 52.1% | LOX IMVI melanoma 41.3% | SK-MEL-28 melanoma 86.6% | SK-MEL-2 melanoma 108% | EKVX NSCLC 49.3% | SN12C renal 50.6% | UO-31 renal 23.6% | TK-10 renal 12% | ACHN renal 27.3% | CCRF-CEM leukemia 39.6% | MOLT-4 leukemia 47.7%
active: SNB-75 CNS -17.7% | CAKI-1 renal -11.3% | A498 renal -2.36%
